Our source for the outcome values is PubChem BioAssay (EPA / NIEHS).

Active and inactive are the calls of the source. How the source made its calls: active means hit-call score of the fitted dose curve at least 0.9, where 1 is the maximum; inactive means score below 0.9.

The nature of this experiment: APR_HepG2_MicrotubuleCSK_1hr: Apredica 1-hour HepG2 Assay for Microtubule CSK Stabilty (AID 2282669). To be noted: HepG2 microtubule cytoskeleton imaging, actives raise or lower the signal. How it is done:
APR_HepG2_1hr is a cell-based, multiplexed-readout assay that uses HepG2, a human liver cell line, with measurements taken at 1 hour after chemical dosing in a 384-well plate.APR_HepG2_MicrotubuleCSK_1hr is one of 10 assay component(s) measured or calculated from the APR_HepG2_1hr assay. It is designed to make measurements of protein conformation, a form of conformation reporter, as detected with fluorescence intensity signals by HCS Fluorescent Imaging technology.Data from the assay component APR_HepG2_MicrotubuleCSK_1hr was analyzed into 1 assay endpoint. This assay endpoint, APR_HepG2_MicrotubuleCSK_1hr, was analyzed with bidirectional fitting relative to DMSO as the negative control and baseline of activity. Using a type of conformation reporter, measures of protein for gain or loss-of-signal activity can be used to understand the signaling at the cellular-level. Furthermore, this assay endpoint can be referred to as a primary readout, because this assay has produced multiple assay endpoints where this one serves a signaling function. To generalize the intended target to other relatable targets, this assay endpoint is annotated to the cell morphology intended target family, where the subfamily is cell conformation.
Cells were treated with dimethyl sulfoxide (DMSO) as a solvent control at a final concentration of 0.5% v/v or with compounds in DMSO with a resulting final DMSO concentration of 0.5% v/v. Compound treatment was done at concentrations of 0.39, 0.78, 1.56, 3.12, 6.24, 12.5, 25, 50, 100, and 200 uM in duplicate on each plate. Cells were treated with compounds for 1, 24, or 72 hr. Carbonyl […] m-chloro-phenylhydrazone (CCCP) and taxol were used as positive controls for mitochondrial function and cytoskeletal stability, respectively; DMSO served as the negative control for this experiment. Cells were fixed by the direct addition of 50 uL formaldehyde in Hank's Balanced Salt Solution (HBSS) to a final concentration of 3.7%. After incubation in the fixation medium for 30 min at room temperature (293-298 K), cells were rinsed twice with HBSS and treated with cell permeabilization buffer (16 uL of 0.5% Triton X-100) for 10 min at room temperature (293-298 K) before labeling. For mitochondrial membrane potential and mitochondrial measurements, pre-fixed cells were incubated with 50 uL of MitoTracker Red CMXRos (Invitrogen) at a concentration of 250 nM for 30 min before fixation. In the remaining cases, post-fixed cells were labeled by incubation with a multiplexed mixture of primary antibodies in HBSS for 60 min at room temperature (293-298 K) to detect immunoreactivity of c-Jun (1:500), phospho-histone H3 (1:100), phospho-histone H2A.x (1:200), p53 (1:400), alpha-tubulin (1:200) and Hoechst 33342 (2 ug/mL). Cells were labeled for multiplexed imaging on two separate plates: a) Hoechst 33342, MitoTracker Red, phospho-histone H3, and alpha-tubulin, and b) Hoechst 33342, phospho-histone H2A.x, and c-Jun. A final rinse with HBSS (50 uL) was performed before analysis. The primary and secondary antibodies for the proteins were phospho-histone H3 (rabbit anti-phospho-histone H3 and FITC-donkey anti-rabbit IgG), phospho-histone H2A.x (mouse anti-phospho-histone H2A.x and FITC-donkey anti-mouse IgG), c-Jun (rabbit anti-phospho-c-Jun and Cy3-donkey anti-rabbit IgG), p53 (sheep anti-p53 and Cy5-donkey anti-sheep IgG), alpha-tubulin (mouse anti-alpha-tubulin and Cy5-donkey anti-mouse IgG). These antibodies are available as the CellCiphr HepG2 assay kit (Millipore).Digital images of each well were captured using a Cellomics ArrayScan VTI (Thermo Scientific Cellomics) (0.8 NA objective, 0.63x optical coupler, and XF-93 filter set) at 20x magnification. The images were acquired using the autofocus feature of the ArrayScan instrument, which entails the following steps. First, the camera focuses on channel 1 (Hoechst 33342), where nuclei are identified. Second, a Z offset of 1 um is used for capturing mitochondria (MitoTracker Red). […]
In the case of `CSc1nnc(C(C)(C)C)c(=O)n1N`, the molecule was called inactive.
With `CNc1cnn(-c2cccc(C(F)(F)F)c2)c(=O)c1Cl`, the result was inactive.
To `CC(Oc1cccc(Cl)c1)C(=O)O` (stereo not given) belongs “inactive”; to `Cc1nn(-c2cc(NS(C)(=O)=O)c(Cl)cc2Cl)c(=O)n1C(F)F`, “inactive”.
To `CCOC(=O)COc1cc(-c2nn(C)c(OC(F)F)c2Cl)c(F)cc1Cl` belongs “inactive”; to `CCOP(=S)(OCC)Oc1ccc2c(C)c(Cl)c(=O)oc2c1`, “inactive”.
Consider `CCCOc1nn(C(=O)NS(=O)(=O)c2ccccc2C(=O)OC)c(=O)n1C`, for which the molecule was called inactive.
As for `CCc1cnc(C2=NC(C)(C(C)C)C(=O)N2)c(C(=O)O)c1` (stereo not given), the molecule was classed as inactive.
As to `CC1(C(=O)Nc2ccc(O)c(Cl)c2Cl)CCCCC1`, the molecule was called inactive.
Regarding `Nc1c(Cl)cc([N+](=O)[O-])cc1Cl`, the outcome was inactive.
Regarding `CN1COCN(Cc2cnc(Cl)s2)C1=N[N+](=O)[O-]`, the molecule was called inactive.
In the case of `CSC1=N[C@@](C)(c2ccccc2)C(=O)N1Nc1ccccc1`, the molecule was called inactive.
As to `CCC(CC)Nc1c([N+](=O)[O-])cc(C)c(C)c1[N+](=O)[O-]`, the outcome was inactive.
With `CN(C)C(=O)Nc1cccc(C(F)(F)F)c1`, the result was inactive.
With `CSc1nc(NC(C)C)nc(NC(C)C)n1`, the result was inactive.
To `CCOP(=S)(OCC)OC(Cl)C(Cl)(Cl)Cl` (stereo not given) belongs “inactive”; to `COc1ccc(C(=CC(=O)N2CCOCC2)c2ccc(Cl)cc2)cc1OC`, “inactive”.
Regarding `CC(C)[C@H](C(=O)O[C@H](C#N)c1cccc(Oc2ccccc2)c1)c1ccc(Cl)cc1`, the call was inactive.
In the case of `CC(=NC#N)N(C)Cc1ccc(Cl)nc1`, the outcome was inactive.
`CCOP(=S)(OCC)Oc1ccc([N+](=O)[O-])cc1`: the molecule was called inactive.
The value for `CCOP(=O)(SC(C)CC)N1CCSC1=O` (stereo not given) was “inactive”.
For `CC(C)N(C(=O)SCC(Cl)=C(Cl)Cl)C(C)C`, the result was inactive.
As for `S=C1NCCN1`, the outcome was inactive.
For `CCCSP(=O)(OCC)Oc1ccc(Br)cc1Cl` (stereo not given), the molecule was classed as inactive.
Consider `CCC(=O)Nc1ccc(Cl)c(Cl)c1`, for which the result was inactive.
On to `CCCCOC(=O)[C@@H](C)Oc1ccc(Oc2ccc(C#N)cc2F)cc1`, for which the molecule was called inactive.
For the molecule `COP(=O)(NC(C)=O)SC` (stereo not given), the molecule was called inactive.
Regarding `COP(=O)(OC)SCn1c(=O)oc2cc(Cl)cnc21`, the molecule was classed as inactive.
Consider `CCCCN(CC)c1c([N+](=O)[O-])cc(C(F)(F)F)cc1[N+](=O)[O-]`, for which the outcome was inactive.
Take `COc1cccc(C(=O)NN(C(=O)c2cc(C)cc(C)c2)C(C)(C)C)c1C`: the molecule was called inactive.
Take `C#CCC1=C(C)C(OC(=O)C2C(C=C(C)C)C2(C)C)CC1=O` (stereo not given): the outcome was inactive.
For the molecule `CC1=NNC(=O)N(/N=C/c2cccnc2)C1`, the molecule was called inactive.
Consider `CC(C1CC1)C(O)(Cn1cncn1)c1ccc(Cl)cc1` (stereo not given), for which the molecule was called inactive.
With `C[Si](Cn1cncn1)(c1ccc(F)cc1)c1ccc(F)cc1`, the call was inactive.
On to `COP(=O)(OC)OC(Br)C(Cl)(Cl)Br` (stereo not given), for which the molecule was called inactive.
On to `N#CSCSC#N`, for which the outcome was inactive.
On to `CCOP(=O)(OCC)Oc1cc(C)nc(C(C)C)n1`, for which the molecule was classed as inactive.
As to `CCOP(=S)(OCC)SCCSCC`, the result was inactive.
Turning to `CCCOCC(=Nc1ccc(Cl)cc1C(F)(F)F)n1ccnc1`, the outcome was inactive.
As for `COc1cc(OC)nc(Sc2cccc(Cl)c2C(=O)O)n1`, the result was inactive.
